Measured values: the antibiotic and cytotoxicity screens of Wong et al. (2023)
Among all 39,000 compounds or so, about 1,500 (3.8%) were called active. The full list was thinned out, with actives kept by preference.

The compounds below were run on HSkMC (human skeletal muscle cells) (assay: cytotoxicity call (relative viability < 0.9)). Conditions: 10 µM.
In the case of `C[C@H]1CN([C@@H](C)CO)C(=O)c2cc(NC(=O)C3CCCCC3)ccc2O[C@H]1CN(C)Cc1ccc(-c2ccccc2)cc1`, the cytotoxicity call is reported as “inactive”. `CC(C)NC(=O)Nc1ccc2c(c1)C(=O)N([C@H](C)CO)C[C@H](C)[C@H](CN(C)C(=O)Nc1cccc3ccccc13)OCCCC[C@H](C)O2` was tested, and the cytotoxicity call was “inactive”. In the case of `CS(=O)(=O)Nc1ccc2c(c1)[C@H]1C[C@H](CC(=O)NCc3ccc(-c4ccccc4)cc3)O[C@@H](CO)[C@H]1O2`, the cytotoxicity call is reported as “inactive”. With `CC(C)(C)c1ccc(C(=O)Nc2cccc(C(F)(F)F)c2)cc1` the cytotoxicity call was “inactive”. For `Cc1ccc(S(=O)(=O)N(C)C[C@@H]2Oc3ccc(NC(=O)Nc4ccc(C(F)(F)F)cc4)cc3C(=O)N([C@H](C)CO)C[C@H]2C)cc1`, the cytotoxicity call was “inactive”. `O=C(NCC(F)(F)F)[C@@H]1c2ccccc2C(=O)N(CC23CC4CC(CC(C4)C2)C3)[C@H]1c1ccc(CO)cc1` was tested, and the cytotoxicity call was “inactive”. In the case of `C[C@H]1CN([C@@H](C)CO)C(=O)c2cc(NC(=O)Nc3ccc(F)cc3)ccc2O[C@H]1CN(C)Cc1ccc(Cl)c(Cl)c1`, the cytotoxicity call is reported as “inactive”. In the case of `C=CC[C@@H](CC(=O)N(CCO)Cc1ccccc1)C(=O)NC[C@H](OC(=O)[C@@H](CC=C)Cc1ccc(F)cc1)c1ccccc1`, the cytotoxicity call is reported as “active”. `C[C@@H]1CCCCO[C@@H](CN(C)S(=O)(=O)c2ccc(F)cc2)[C@@H](C)CN([C@@H](C)CO)C(=O)c2cc(NS(C)(=O)=O)ccc2O1` was tested, and the cytotoxicity call was “inactive”. For `COc1ccc2c3c([nH]c2c1)[C@H](CO)N(Cc1ccc(cc1)Cl)C[C@]13CCN(CC1)Cc1nccs1`, the cytotoxicity call was “inactive”. `C[C@H](CO)N1C[C@H](C)[C@H](CN(C)Cc2ccc(Cl)c(Cl)c2)Oc2ccc(NC(=O)Cn3cnnn3)cc2C1=O` was tested, and the cytotoxicity call was “inactive”. For `C[C@H](CO)N1C[C@H](C)[C@H](CN(C)CC2CCCCC2)OCCCC[C@H](C)Oc2ccc(NC(=O)Nc3ccc(F)cc3)cc2C1=O`, the cytotoxicity call was “active”. With `C[C@@H]1CN([C@@H](C)CO)S(=O)(=O)c2ccc(C#CC3(O)CCCC3)cc2O[C@@H]1CN(C)C(=O)Cc1cccnc1` the cytotoxicity call was “inactive”. With `C[C@@H]1CN([C@H](C)CO)C(=O)Cc2cc(NC(=O)Nc3ccccc3)ccc2O[C@H]1CN(C)Cc1ccc(Oc2ccccc2)cc1` the cytotoxicity call was “inactive”. With `CC(=O)NC1C(O)CC(O)(C(=O)O)OC1C(O)C(O)CO` (stereo not given) the cytotoxicity call was “inactive”. For `CC(C)[Si](C#Cc1ccc(Oc2ccccc2)cc1)(O[Si](C#Cc1ccc(Oc2ccccc2)cc1)(C(C)C)C(C)C)C(C)C`, the cytotoxicity call was “inactive”. For `C[C@H](CO)N1C[C@H](C)[C@@H](CN(C)C(=O)Cc2ccccc2)Oc2ncc(C#CC3(O)CCCC3)cc2C1=O`, the cytotoxicity call was “inactive”. In the case of `C[C@H](CO)N1C[C@H](C)[C@H](CN(C)Cc2ccc(C(F)(F)F)cc2)Oc2ccc(NS(=O)(=O)c3ccc(Cl)cc3)cc2CC1=O`, the cytotoxicity call is reported as “active”. `C[C@H](CO)N1C[C@H](C)[C@@H](CN(C)S(C)(=O)=O)Oc2ccc(NC(=O)Nc3ccc(F)cc3)cc2CC1=O` was tested, and the cytotoxicity call was “inactive”. With `COCC(=O)Nc1ccc2c(c1)OC[C@@H](C)N(C(=O)Cc1ccccn1)C[C@@H](C)[C@H](OC)CN(C)C2=O` the cytotoxicity call was “inactive”. `O=C(O)CN1Cc2ccccc2C1=O` was tested, and the cytotoxicity call was “inactive”. For `C[C@H](CO)N1C[C@H](C)[C@@H](CN(C)Cc2ccc(-c3ccccc3)cc2)Oc2c(NC(=O)Nc3ccc(F)cc3)cccc2C1=O`, the cytotoxicity call was “inactive”. For `C[C@@H]1CN([C@H](C)CO)C(=O)c2cc(NS(=O)(=O)c3ccc(Cl)cc3)ccc2O[C@H]1CN(C)Cc1ccc(C(F)(F)F)cc1`, the cytotoxicity call was “inactive”. For `COC1C(OC(N)=O)C(O)C(Oc2ccc3c([O-])c(NC(=O)c4ccc(O)c(CC=C(C)C)c4)c(=O)oc3c2C)OC1(C)C.[Na+]` (stereo not given), the cytotoxicity call was “inactive”. For `CO[C@H]1O[C@@H](COC(C)=O)[C@@H](OC(C)=O)C(C#N)(C#N)[C@@H]1OC(C)=O`, the cytotoxicity call was “inactive”. `C[C@H](CO)N1C[C@H](C)[C@H](CN(C)S(C)(=O)=O)Oc2ccc(NC(=O)Nc3ccc4c(c3)OCO4)cc2CC1=O` was tested, and the cytotoxicity call was “inactive”. For `O=[N+]([O-])c1ccc(/C=C/CN(C/C=C/c2ccc([N+](=O)[O-])cc2)CCCNS(=O)(=O)c2cccc3cnccc23)cc1`, the cytotoxicity call was “inactive”. With `COc1cccc(S(=O)(=O)Nc2ccc3c(c2)[C@H]2C[C@H](CC(=O)NCCc4ccccc4)O[C@H](CO)[C@H]2O3)c1` the cytotoxicity call was “inactive”. For `Cc1noc(C)c1NC(=O)N(C)C[C@H]1Oc2ccc(NS(=O)(=O)c3cn(C)cn3)cc2CC(=O)N([C@H](C)CO)C[C@H]1C`, the cytotoxicity call was “inactive”. `C[C@@H]1CN([C@@H](C)CO)C(=O)c2cc(NC(=O)Nc3ccccc3)ccc2O[C@@H]1CN(C)Cc1ccc(Cl)c(Cl)c1` was tested, and the cytotoxicity call was “active”. `Oc1cc(O)c2c(c1)OC(c1cc(O)c(O)c(O)c1)C(O)C2c1c(O)cc(O)c2c1OC(c1cc(O)c(O)c(O)c1)C(O)C2c1c(O)cc(O)c2c1OC(c1cc(O)c(O)c(O)c1)C(O)C2` (stereo not given) was tested, and the cytotoxicity call was “inactive”. In the case of `C[C@H]1CN([C@@H](C)CO)C(=O)c2cc(NC(=O)Cc3cn(C)c4ccccc34)ccc2O[C@H]1CN(C)C(=O)Nc1cccc2ccccc12`, the cytotoxicity call is reported as “inactive”. With `CC(C=CC=C(C)C=CC(=O)C1(C)CC(O)CC1(C)C)=CC=CC=C(C)C=CC=C(C)C=CC1=C(C)CC(O)CC1(C)C` (stereo not given) the cytotoxicity call was “inactive”. `C[C@@H]1CCCCO[C@@H](CN(C)Cc2ccc(C(F)(F)F)cc2)[C@H](C)CN([C@@H](C)CO)C(=O)c2cc(NC(=O)CCC(F)(F)F)ccc2O1` was tested, and the cytotoxicity call was “inactive”. In the case of `C[C@@H]1CN([C@@H](C)CO)C(=O)Cc2cc(NC(=O)Nc3ccc4c(c3)OCO4)ccc2O[C@@H]1CN(C)Cc1ccc(C(F)(F)F)cc1`, the cytotoxicity call is reported as “inactive”. With `COc1ccccc1-c1cnc2c(c1)C(=O)N([C@H](C)CO)C[C@@H](C)[C@H](CN(C)C(=O)c1ccncc1)O2` the cytotoxicity call was “inactive”. `C[C@H](CO)N1C[C@H](C)[C@H](CN(C)Cc2ccc(C(F)(F)F)cc2)Oc2ccc(NS(=O)(=O)c3ccc(Cl)cc3)cc2C1=O` was tested, and the cytotoxicity call was “active”. In the case of `O=C(OC[C@H]1O[C@@H](OC(=O)c2cc(O)c(O)c(O)c2)[C@H](O)[C@@H](OC(=O)c2cc(O)c(O)c(O)c2)[C@@H]1O)c1cc(O)c(O)c(O)c1`, the cytotoxicity call is reported as “inactive”. For `CC(C)NC(=O)Nc1ccc2c(c1)C(=O)N([C@@H](C)CO)C[C@@H](C)[C@@H](CN(C)S(C)(=O)=O)OCCCC[C@@H](C)O2`, the cytotoxicity call was “inactive”. `CO[C@@H]1CN(C)C(=O)c2ccc(NC(=O)NC(C)C)cc2OC[C@@H](C)N(Cc2ccc(-c3ccccn3)cc2)C[C@H]1C` was tested, and the cytotoxicity call was “inactive”. In the case of `C[C@H](CO)N1C[C@H](C)[C@H](CN(C)S(=O)(=O)c2cn(C)cn2)Oc2ccc(NC(=O)CCCN(C)C)cc2C1=O`, the cytotoxicity call is reported as “inactive”. `CCCCCCCC/C=C\CCCCCCCC(N)=O` was tested, and the cytotoxicity call was “inactive”. With `C[C@@H]1CN([C@@H](C)CO)C(=O)Cc2cc(NC(=O)Cc3cn(C)c4ccccc34)ccc2O[C@@H]1CN(C)Cc1ccc(Oc2ccccc2)cc1` the cytotoxicity call was “inactive”. For `CCCCCOc1ccc(-c2cc(-c3ccc(C(=O)N[C@H]4C[C@@H](O)[C@@H](O)NC(=O)[C@H]5[C@@H](O)[C@@H](C)CN5C(=O)[C@H]([C@@H](O)CC(N)=O)NC(=O)[C@H]([C@@H](O)[C@@H](O)c5ccc(O)c(OS(=O)(=O)O)c5)NC(=O)[C@H]5C[C@@H](O)CN5C(=O)[C@H]([C@@H](C)O)NC4=O)cc3)no2)cc1`, the cytotoxicity call was “inactive”. In the case of `C/C=C/c1ccc2c(c1)O[C@H](CN(C)Cc1ccc(C(=O)O)cc1)[C@H](C)CN([C@@H](C)CO)S2(=O)=O`, the cytotoxicity call is reported as “inactive”. For `COc1cccc(NC(=O)C[C@@H]2CC[C@H]3[C@H](COc4ccc(NC(=O)C5CCOCC5)cc4C(=O)N3C)O2)c1`, the cytotoxicity call was “inactive”. In the case of `C[C@@H]1CN([C@H](C)CO)C(=O)Cc2cc(NC(=O)Nc3ccc(C(F)(F)F)cc3)ccc2O[C@H]1CN(C)Cc1ccc(Oc2ccccc2)cc1`, the cytotoxicity call is reported as “active”. In the case of `C[C@H]1CN([C@@H](C)CO)C(=O)Cc2cc(NC(=O)Nc3cccc4c3CCCC4)ccc2O[C@H]1CN(C)S(=O)(=O)c1ccc(Oc2ccccc2)cc1`, the cytotoxicity call is reported as “inactive”. For `C[C@H](CO)N1C[C@H](C)[C@@H](CN(C)Cc2ccc(Cl)c(Cl)c2)Oc2c(NC(=O)Nc3ccc(F)cc3)cccc2C1=O`, the cytotoxicity call was “active”. `C[C@@H]1CN([C@@H](C)CO)C(=O)Cc2cc(NC(=O)Nc3ccc(C(F)(F)F)cc3)ccc2O[C@@H]1CN(C)C(=O)Nc1cccc2ccccc12` was tested, and the cytotoxicity call was “active”. `C[C@@H]1CN([C@H](C)CO)C(=O)Cc2cc(NS(=O)(=O)c3ccc(Cl)cc3)ccc2O[C@H]1CN(C)Cc1ccc(Cl)c(Cl)c1` was tested, and the cytotoxicity call was “active”. With `COc1ccc(CN(C)C[C@@H]2OCCCC[C@H](C)Oc3ccc(NC(=O)c4ccccc4)cc3C(=O)N([C@H](C)CO)C[C@H]2C)cc1` the cytotoxicity call was “inactive”. `C[C@@H]1CN([C@@H](C)CO)C(=O)c2cc(NS(=O)(=O)c3ccc(Cl)cc3)ccc2O[C@@H]1CN(C)Cc1ccc(Oc2ccccc2)cc1` was tested, and the cytotoxicity call was “active”. In the case of `C[C@@H]1CN([C@@H](C)CO)C(=O)Cc2cc(NC(=O)Nc3ccccc3)ccc2O[C@H]1CN(C)Cc1ccc(-c2ccccc2)cc1`, the cytotoxicity call is reported as “inactive”. With `CC(C)C[C@H](NC(=O)[C@@H](Cc1c[nH]c2ccccc12)NC(=O)[C@H](Cc1ccc(O)cc1)NC(=O)[C@H](CO)NC(=O)[C@H](Cc1c[nH]c2ccccc12)NC(=O)[C@H](Cc1cnc[nH]1)NC(=O)[C@@H]1CCC(=O)N1)C(=O)N[C@@H](CCCNC(=N)N)C(=O)N1CCC[C@H]1C(=O)NCC(N)=O` the cytotoxicity call was “inactive”. For `C[C@@H]1CN([C@H](C)CO)C(=O)c2ccccc2-c2ccccc2CO[C@@H]1CN(C)Cc1ccccc1C(F)(F)F`, the cytotoxicity call was “inactive”. With `Cc1cc(C(=O)Nc2cccc3c2O[C@H](CN(C)Cc2ccc(Oc4ccccc4)cc2)[C@@H](C)CN([C@@H](C)CO)C3=O)n(C)n1` the cytotoxicity call was “inactive”. For `O=C1c2cccc(O)c2C(=O)c2c(O)cccc21`, the cytotoxicity call was “inactive”. In the case of `C[C@@H]1CN([C@H](C)CO)C(=O)Cc2cc(NS(=O)(=O)c3ccc(F)cc3)ccc2O[C@@H]1CN(C)Cc1ccc(Cl)c(Cl)c1`, the cytotoxicity call is reported as “active”. With `O=C1N(Cc2ccccc2)Cc2ccccc2[C@H]2OC(c3ccc(OCCCO)cc3)=N[C@@]12CCS(=O)(=O)c1ccccc1` the cytotoxicity call was “inactive”.
